# Key:
# Conditions in all cases: concentration: 1 μM, replicates: in singlicate; n = 1
# ERN1 = tested on: ERN1
# FAK = tested on: T1, FAK
# T1 construct: gene PTK2
# FER = tested on: FER
# FES = tested on: FES
# FGFR1 = tested on: FGFR1
# FGFR2 = tested on: FGFR2
# FGFR3 = tested on: FGFR3
# FGFR4 = tested on: FGFR4
# FGR = tested on: FGR
# FLT1 = tested on: FLT1
# 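Further: KINOMEscan kinase panel screen.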
SMILES,%Inh (ERN1),%Inh (FAK),%Inh (FER),%Inh (FES),%Inh (FGFR1),%Inh (FGFR2),%Inh (FGFR3),%Inh (FGFR4),%Inh (FGR),%Inh (FLT1)
O=C1Cc2cc(Nc3nc(NCc4cccc(S(=O)(=O)C(F)(F)F)c4)ncc3C(F)(F)F)ccc2N1,0%,0%,0%,7%,0%,1%,5%,0%,0%,0%
Cc1cccc(Cn2ccn3c(=O)cc(N4CCOCC4)nc23)c1 [GSK2297542],16%,0%,30%,10%,0%,16%,16%,10%,32%,20%
Fc1ccc(-c2nn3c(OCC(F)(F)F)cccc3c2-c2ccncc2)cc1 [GW514784],0%,0%,13%,7%,0%,0%,0%,0%,18%,35%
CN(C(=O)c1ccc(-c2cc(-c3c[nH]nc3-c3ccccn3)ccn2)cc1)C1CCOCC1 [GW810083],2%,0%,0%,14%,4%,0%,0%,0%,0%,41%
COc1ccc(Nc2nccc(N3CCC(NC(=O)Nc4cccc(C(C)=O)c4)C3)n2)cc1 (stereo not shown) [GSK1379731],0%,0%,12%,1%,3%,0%,2%,30%,20%,33%
COc1ccc(COc2cc(-n3cnc4ccccc43)sc2C(N)=O)cc1 [GSK1024304],2%,0%,6%,16%,0%,0%,1%,0%,10%,24%
O=C(Nc1n[nH]c2cc(-c3cccc(F)c3)ccc12)C1CC1 [SB-735464],12%,3%,1%,34%,0%,0%,0%,0%,33%,0%
O=c1cc(N2CCOCC2)nc2n(Cc3cccc(F)c3)ccn12 [GSK2297430],0%,0%,24%,9%,6%,0%,14%,1%,32%,42%
Cn1cc(-c2ccc3c(c2)CCN3C(=O)Cc2ccccc2Cl)c2c(N)ncnc21 [GSK2608885],37%,42%,64%,22%,59%,82%,43%,15%,99%,98.8%
O=C(NCCNc1ccnc(Nc2ccc(F)cc2)n1)c1cc2ccccc2s1 [GSK1379874],54%,0%,16%,0%,0%,62%,6%,0%,15%,19%
